D1 ag = human D1 receptor agonism; HEK293 T-REx D1 cells, calcium flux, agonist mode; P21728; 360,000 compounds, 1% hits; activation, % at 2 µM; in the data active means activation above about 30%
Target sequence (P21728 whole entry, looked up): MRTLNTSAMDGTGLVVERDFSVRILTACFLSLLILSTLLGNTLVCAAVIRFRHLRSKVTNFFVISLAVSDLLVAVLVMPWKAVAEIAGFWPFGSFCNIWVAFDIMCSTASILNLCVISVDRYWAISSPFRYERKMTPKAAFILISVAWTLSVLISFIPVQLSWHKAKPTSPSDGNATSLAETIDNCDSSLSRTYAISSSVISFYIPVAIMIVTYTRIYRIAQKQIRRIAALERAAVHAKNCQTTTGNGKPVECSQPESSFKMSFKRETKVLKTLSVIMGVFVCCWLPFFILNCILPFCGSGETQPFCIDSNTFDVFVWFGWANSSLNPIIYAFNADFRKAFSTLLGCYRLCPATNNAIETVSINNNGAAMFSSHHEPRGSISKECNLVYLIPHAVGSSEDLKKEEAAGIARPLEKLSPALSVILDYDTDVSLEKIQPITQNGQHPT
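Agonism was scored from calcium flux recorded over 180 s (1 read/s) after pintool compound addition, following a 10-cycle baseline. Cells were inducible force-coupled HEK293 TREx D1, plated overnight at 30 C and loaded with no-wash calcium dye.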
D3 antag = antagonists of human D3 dopamine receptor. P35462. D3R cells, DiscoveRx beta-arrestin luminescence, antagonist mode; hits give low values. max response, negative = inhibition, %. 360,000 compounds, 2.5% hits. AID 652054; in the data active means max response below about -50%
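Cells plated overnight at 1500 cells/well, then exposed to library compounds with dopamine controls for 90 minutes at 37 degrees C. DiscoveRx reagent added for 30–60 minutes at room temperature; luminescence read, quantitative HTS format.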
D3 ag = D3 dopamine receptor (human) agonism; 410,000 compounds, 0.58% hits; P35462; max activation, %; D3R DiscoveRx beta-arrestin cells, luminescence, 90 min; AID 652048; in the data active means max activation above about 30%
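Agonist-mode cell screen: cells plated at 1500/well and incubated overnight at 37 °C, then exposed to library compounds for 90 min at 37 °C. Detection reagent was added for 30–60 min at room temperature, and luminescence was read.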
D1 PAM = potentiators of human D1 dopamine receptor; P21728; HEK293 TREx D1 cells, calcium flux, dopamine EC20 potentiation; potentiation, % at 10 µM; 360,000 compounds, 0.036% hits; in the data active means potentiation above about 30%
D1 antagonist = antagonists of human D1 dopamine receptor; P21728; HEK293 TREx D1 cells, calcium flux, dopamine EC80; hits give low values; activity change, negative = inhibition, % at 10 µM; 360,000 compounds, 3.2% hits; AID 504652; in the data active means activity change below about -30%
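Tetracycline-induced HEK293 T-REx cells with force-coupled D1 receptor were loaded with a no-wash calcium dye. Compound was added after a 10 s baseline and read kinetically for 180 s; EC80 dopamine was then added and calcium flux followed another 180 s.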
Hits are given with their value; ! = a repeat was not active. This is a sample that favours compounds with a hit; in the whole collection about 6% have one here.

How did COC(=O)COc1ccc(S(=O)(=O)NCC2CCCO2)cc1Cl (configuration not stated) do in these assays?
D1 ag: inactive; D3 antag: inactive; D3 ag: inactive; D1 PAM: inactive; D1 antagonist: inactive

Results for CN(C)CCCN(Cc1ccccc1)C(=S)Nc1ccc(SC(F)F)cc1 ?
D1 ag: 32; D3 antag: inconclusive; D3 ag: inactive; D1 PAM: inactive; D1 antagonist: inactive

Results for COc1cc2cncc(Cc3ccc(Cl)cc3)c2cc1OC ?
D1 ag: inactive; D3 antag: inactive; D3 ag: inactive; D1 PAM: inactive; D1 antagonist: -45

What do the screens show for `COc1ccccc1CN1CCN(C(CC(C)C)c2nnnn2Cc2cccs2)CC1` (configuration not stated)?
D1 ag: inactive; D3 antag: -62.8; D3 ag: inactive; D1 PAM: inactive; D1 antagonist: inactive

What do the screens show for `Nc1[nH]c(=S)[nH]c(=O)c1-c1ccccc1`?
D1 ag: inactive; D3 antag: -56.3; D3 ag: inactive; D1 PAM: inactive; D1 antagonist: inactive

What do the screens show for `COc1cccc2c1cc1c(=O)n(CC(=O)N3CCN(c4cccc(C)c4C)CC3)nc(C)n12`?
D1 ag: inactive; D3 antag: inactive; D3 ag: 71; D1 PAM: inactive; D1 antagonist: inactive

Results for Cc1ccc(NC(=O)c2oc3ccc(S(=O)(=O)N4CCC5(CC4)OCCO5)cc3c2C)c(C)c1 ?
D1 ag: inactive; D3 ag: inactive; D1 PAM: inactive; D1 antagonist: inactive

Results for CCc1ccc(C2=CC(c3cccc(C)c3)n3c(nc4ccccc43)N2)cc1 (configuration not stated) ?
D1 ag: inactive; D3 ag: inactive; D1 PAM: inactive; D1 antagonist: inactive

What do the screens show for `O=C(NCc1ccccc1)C1=C[C@@H](c2ccccc2)C[C@@H](OCc2ccc(CO)cc2)O1`?
D1 ag: inactive; D3 antag: inactive; D3 ag: inactive; D1 PAM: inactive; D1 antagonist: inactive

What do the screens show for `CCOC(=O)c1c(C)[nH]c(C(=O)N/N=C/c2ccc(Br)cc2)c1C`?
D1 ag: inactive; D3 antag: inactive; D3 ag: inactive; D1 PAM: inactive; D1 antagonist: -40

Results for CCN(Cc1cc2ccccc2[nH]c1=O)S(=O)(=O)c1ccc(OC)cc1 ?
D1 ag: inactive; D3 antag: inactive; D3 ag: inactive; D1 PAM: inactive; D1 antagonist: -39

Results for CCC1CN(C(=O)NCc2ccc(F)cc2)c2ccccc2O1 (configuration not stated) ?
D1 ag: inactive; D3 antag: inactive; D3 ag: inactive; D1 PAM: inactive; D1 antagonist: -56!

Results for CCn1cc(CN2CCC(n3nccc3NC(=O)C3CCCC3)CC2)cn1 ?
D1 ag: inactive; D3 antag: inactive; D3 ag: inactive; D1 PAM: inactive; D1 antagonist: -52

How did Cc1ccc(-c2nc(CS(=O)CC(=O)N3CCN(c4ccc(Cl)cc4)CC3)c(C)o2)cc1 (configuration not stated) do in these assays?
D1 ag: inactive; D3 ag: inactive; D1 PAM: inactive; D1 antagonist: inactive

Results for OC1c2cc(Cl)cc(Cl)c2N=C2CCCN21 (configuration not stated) ?
D3 antag: -59.3; D3 ag: inactive

What do the screens show for `CCOC(=O)c1oc2cc(O)ccc2c(=O)c1-c1csc(C)n1`?
D1 ag: inactive; D3 antag: inactive; D3 ag: inactive; D1 PAM: inactive; D1 antagonist: inactive

Results for COc1ccc(CC(=O)OCC(=O)c2ccc(OC)cc2)cc1 ?
D1 ag: inactive; D3 antag: inactive; D3 ag: inactive; D1 PAM: inactive; D1 antagonist: inactive

How did CCCSC(=S)c1c(C)[nH]n(-c2ccccc2)c1=O do in these assays?
D1 ag: 35; D3 antag: inactive; D3 ag: inactive; D1 PAM: inactive; D1 antagonist: inactive

Results for CN1C(=O)c2cccc3c(Br)ccc(c23)C1=O ?
D3 antag: inactive; D3 ag: inactive

Results for Cc1cccc2cc(C#N)c(N3CCN(C)CC3)nc12 ?
D1 ag: inactive; D3 antag: -72; D3 ag: inactive; D1 PAM: inactive; D1 antagonist: inactive

What do the screens show for `COc1ccc(NC(=O)CSc2ncccc2C(=O)OC(C)C)cc1OC`?
D1 ag: inactive; D3 antag: inactive; D3 ag: inactive; D1 PAM: inactive; D1 antagonist: -37

Results for NC(=O)CC(NC(=O)Cc1cccc2ccccc12)c1ccc(NCc2ccc(F)cc2)c([N+](=O)[O-])c1 (configuration not stated) ?
D1 ag: inactive; D3 antag: -59.7; D3 ag: inactive; D1 PAM: inactive; D1 antagonist: inactive

How did Cc1ccc2c(c1)C(=O)C(=O)N2Cc1ccc(OC(C)C)cc1 do in these assays?
D1 ag: inactive; D3 ag: inactive; D1 PAM: inactive; D1 antagonist: inactive

How did CCOCCCn1c(SCC(=O)Nc2ccccc2OC)nc2c(oc3ccccc32)c1=O do in these assays?
D1 ag: inactive; D3 ag: inactive; D1 PAM: inactive; D1 antagonist: inactive

What do the screens show for `Cc1ccc(C2CC(=O)N(Cc3ccc(F)cc3)c3c2c(C)nn3-c2nc(C)cc(C)n2)cc1` (configuration not stated)?
D1 ag: inactive; D3 ag: inactive; D1 PAM: inactive; D1 antagonist: inactive

How did O=C(Nc1ccccc1F)c1cnc(N2CCCCC2)c2ccccc12 do in these assays?
D1 ag: inactive; D3 ag: inactive; D1 PAM: inactive; D1 antagonist: inactive

What do the screens show for `FC(F)(F)C(F)(F)C(F)(F)C(F)(F)C(F)(F)C(F)(F)C(F)(F)C(F)(F)Br`?
D3 ag: inactive

How did COc1ccc(-n2c3c(cc(-c4nc(-c5ccc(Cl)cc5)cs4)c2=O)C(=O)CC(C)(C)C3)cc1Cl do in these assays?
D1 ag: inactive; D3 ag: inactive; D1 PAM: inactive; D1 antagonist: inactive

What do the screens show for `COc1ccc(-c2nc(N3CCN(S(=O)(=O)c4ccc(F)cc4)CC3)c3ccccc3n2)cc1`?
D1 ag: inactive; D1 PAM: inactive; D1 antagonist: -30.6

Results for O=c1c(Cl)c(Cl)cnn1Cc1nnc(-c2ccccc2Br)o1 ?
D1 ag: 235.9; D3 antag: -80.9; D3 ag: inactive; D1 PAM: inactive; D1 antagonist: inactive

What do the screens show for `COc1ccc(Cc2nnc(NC(=O)C3CC(=O)N(c4ccccc4C)C3)s2)cc1OC` (configuration not stated)?
D1 ag: inactive; D3 antag: -64; D3 ag: inactive; D1 PAM: inactive; D1 antagonist: inactive

What do the screens show for `CCN(CC)CCNC(=O)c1ccccn1`?
D1 ag: inactive; D3 antag: inactive; D3 ag: inactive; D1 PAM: inactive; D1 antagonist: -32

How did O=C(OCCN1CCN(c2ncc(C(F)(F)F)cc2Cl)CC1)c1ccc(F)cc1 do in these assays?
D1 ag: inactive; D3 antag: inconclusive; D3 ag: inactive; D1 PAM: inactive; D1 antagonist: inactive
